# Assay results: PubChem BioAssay AID493185 (National Center for Advancing Translational Sciences (NCATS), 2011)
# Activity calls are given as the source filed them. Calls come from the whole dose curve; as a rule, active = well fitted activation curve with a large enough effect; inconclusive = small, poorly fitted or top-dose-only effect; inactive = no such curve, though single readings can be large or run the other way.
# Experiment: Counterscreen for Identifying a Potential Treatment of Ataxia-Telangiectasia: Hit Validation; note: 0% is about no effect
# Conditions: cell-free AlphaLISA/AlphaScreen artifact counterscreen, PBS only, no cells; series mostly up to 76.9 µM; activation: at the top concentration
# Description: NIH Chemical Genomics Center [NCGC]
# NIH Molecular Libraries Probe Centers Network [MLPCN]
# Assay Submitter (PI): Wei Zheng and Yosef Shiloh
# Ataxia-telangiectasia (A-T) is a devastating and progressive disease for which, there is no cure. Although A-T is a multisystem disease, it is stereotyped characterized by its neurological symptoms such as truncal ataxia, due to cerebellar cortical degeneration of the Purkinje and granule cells. Other symptoms of A-T are telangiectasias (dilated blood vessels), primary immunodeficiency, marked sensitivity to ionizing radiation (IR), chromosomal instability and predisposition to cancer.
# The underlying genetic cause of A-T is null mutations in the ATM (A-T mutated) gene. ATM is a nuclear serine/threonine kinase that functions as a master regulator of the cellular responses to double strand breaks (DSBs) in the DNA. Upon activation by DSBs, ATM phosphorylates a plethora of downstream targets, including KAP-1 on […]. KAP-1 phosphorylation occurs shortly in response to DSBs and mediates global chromatin relaxation, which facilitates DSB repair. To screen for small molecules that will compensate for the loss of ATM in cells derived from A-T patients, we monitored KAP-1 phosphorylation as a readout for ATM-like activity using an AlphaLISA assay.
# 3. Library compounds, 23 nl, 76.7 - 0.61uM dilution series final concentration
# 4. Incubation, 60 min, 37C, 5% CO2, 95% humidity
# 6. Incubation, 30 min, 37C, 5% CO2, 95% humidity
# 7. Reagent, 1 ul, Premixed detection reagents and lysis buffer
# 8. Reagent, 1 ul, 0.6% Antifoam A
# 9. Incubation, 6 hr, 25C, 95% humidity
# 10. Readout, EnVision, EnVision plate reader. AlphaScreen 1536-well protocol
# PBS was dispensed into medium-binding white solid-bottom tissue culture treated Kalypsys plates with a Multidrop dispenser. Detection reagent and lysis buffer was 3.75nM Rab-a-pKAP1 antibody bound to 75 ng/ul AlphaScreen SA donor bead, 3.75 nM Biot-M-a-KAP1 antibody bound to AlphaLISA protein A acceptor bead, 0.5x protease inhibitor cocktail and 0.25x PerkinElmer lysis buffer. EnVision protocol for 1536-well AlphaScreen read (30ms excitation, 100ms read), about 10 min/plate. This assay is similar to the primary screen but is without cells. It aims to identify artifacts of the assay platform and unspecific hits.
row,Compound,activation
1,O=C(Nc1ccccc1Oc1ccccc1)c1cccs1,4.1% (inactive)
2,CCn1c(SCc2cccc(F)c2)nnc1-c1ccncc1,6.56% (inactive)
3,O=C(Nc1ccc([N+](=O)[O-])cc1)c1cc2ccccc2nc1Cl,-3.28% (inactive)
4,COc1ccc(C(=O)N2CCCC2(C#N)c2ccccc2)cc1[N+](=O)[O-] (stereo not given),-8.2% (inactive)
5,Cc1cc2c(c(=O)o1)C(CCC1CCCCC1)C(C#N)=C(N)O2 (stereo not given),-17.7% (inactive)
6,CCOC(=O)CNS(=O)(=O)Cc1ccccc1,6.77% (inactive)
7,Clc1cccc(Cl)c1CSc1nnc(-c2ccncc2)s1,-5.74% (inactive)
8,CCS(=O)(=O)c1ccc(C(=O)Nc2ccccc2)c(Cl)c1Cl,0.769% (inactive)
9,Fc1ccc(C2N(c3ccccc3)C(=S)N3CCCN23)cc1 (stereo not given),-1.54% (inactive)
10,COc1ccccc1C1CCN(C(=O)c2ccc(Cl)cc2)CC1,5.38% (inactive)
11,COc1cccc(OCCc2c(C)n[nH]c2C)c1,-2.46% (inactive)
12,COC(=O)N/N=C/c1ccccc1OCCOc1ccc(OC)cc1,-13.1% (inactive)
13,COc1ccc(CCNC(=O)C2CCN(S(=O)(=O)c3ccc(OC)c(OC)c3)CC2)cc1OC,0.769% (inactive)
14,CN(C)C(=O)c1nc2ccc(Cl)cn2c1CNCc1cccc(OC(F)(F)F)c1,-11.3% (inactive)
15,Cc1ccc(OC(=O)c2cc(C)nn2C(C)(C)C)cc1,-13.5% (inactive)
16,COc1cc(/C=C2\CCOC2=O)cc(OC)c1OC,17.2% (inactive)
17,COC(=O)c1cccc2c1-c1ccccc1/C2=N\NC(N)=O,-15.6% (inactive)
18,C=CCOC(=O)C1=C[C@H](c2coc3ccccc3c2=O)C[C@H](OCc2ccc(CO)cc2)O1,-20.8% (inactive)
19,Cc1ccc(C(=O)N/C(=C\c2ccco2)C(=O)NC2CCS(=O)(=O)C2)cc1 (stereo not given),-5.26% (inactive)
20,CC(C)NC(=O)c1ccc(COc2ccc(C(C)(C)C)cc2)o1,10.7% (inactive)

row,Compound,activation
1,CCN(CC)CCNC(=O)CCc1c(C)nc2c(c(C)nn2-c2ccc(C)cc2)c1C,17.7% (inactive)
2,CCC(C)NC(=O)c1cn(CCOC)c(=O)c2c1c1ccccc1n2C (stereo not given),-6.92% (inactive)
3,Cc1ccc2c(c1)sc(=NC(=O)C1CC1)n2C,3.28% (inactive)
4,CNC(=S)N(CCc1c(C)[nH]c2ccc(Cl)cc12)Cc1cccnc1,-17.2% (inactive)
5,CCN1C/C(=C/c2sccc2C)c2nc3ccccc3c(C(=O)O)c2C1,0.769% (inactive)
6,Nc1nc2ccccc2cc1-c1cccs1,17.2% (inactive)
7,COc1ccc(N(CCC#N)C(=O)/C(C#N)=C\c2cccs2)cc1,-12% (inactive)
8,O=C(Nc1cc(S(=O)(=O)N2CCOCC2)ccc1Cl)c1cc(=O)c2ccccc2o1,2.26% (inactive)
9,CCn1nc(C)c(CNC(=O)c2cc(COc3ccc(F)cc3Cl)on2)c1C,-11.3% (inactive)
10,CCc1ccc(C2c3[nH]c4ccccc4c3CCN2C(=O)c2cc[n+]([O-])cc2)cc1 (stereo not given),22.6% (inactive)
11,Cc1ccc(C(C)C)c(OCCN2CCc3ccccc3C2)c1,39.2% (inactive)
12,O=C(O)c1nccnc1C(=O)Nc1ccccc1-c1ccccc1,9.02% (inactive)
13,S=c1[nH]nc(Cn2c(-c3ccccn3)nc3ccccc32)n1-c1ccc2c(c1)OCCO2,-6.15% (inactive)
14,CCn1nc(C)c(/C=N/NC(=O)Cn2cncn2)c1C,10.7% (inactive)
15,Cc1nn(-c2ccccc2)c2nc(C(Cl)(Cl)Cl)[nH]c(=O)c12,6.56% (inactive)
16,O=C(c1ccc(F)cc1)c1ccc(N2CCCCC2)cc1,9.02% (inactive)
17,CCC(=O)c1ccc2c(c1)OCCO2,-15.8% (inactive)
18,CCNC(=S)N(Cc1cc2cccc(C)c2[nH]c1=O)C1CCCC1,0% (inactive)
19,O=C(/C(=C/c1ccc(Cl)cc1)c1nc2ccccc2[nH]1)c1cccs1,-3.28% (inactive)
20,CCOc1cccc(-c2nnc(SCC(=O)Nc3cc(C)ccc3OC)n2N)c1,-1.64% (inactive)
